# Measured values: the supplement of paper PMC9262897, “Low-cost anti-mycobacterial drug discovery using engineered E. coli” (Nature Communications, 2022)
# Structures can show the parent of a compound that is named as a salt. ± gives the standard deviation of the averaged measurements.
# What was measured:
# Assay in all cases: growth (OD600 after 10 h); higher = more growth (less inhibition)
# [1] = tested on: E. coli TESEC Alr+ wild-type control; conditions: compound 0.1 mM; raw OD600 reference: median of DMSO wells 0.241, cell-free background 0.041
# Experimental: (§1)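 TESEC Mtb Alr E. coli, or the Alr+ wild-type control, in 384-well plates with Prestwick library compounds at 0.1 mM and 1% DMSO, across arabinose induction levels of 1E3 to 1E7 nM. Growth is read as OD600 after 10 h at 37 °C in triplicate biological replicates.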
# E. coli TESEC Mtb Alr [2] = conditions: compound 0.1 mM
# Experimental: as §1
# E. coli TESEC Mtb Asd = conditions: compound 0.1 mM
# Experimental: (§2)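 TESEC E. coli strains in which the native enzyme is deleted and replaced by arabinose-inducible Mtb Asd, DapB, CysH or TrpD, each grown in its selective medium. Strains were screened against the Prestwick library at 0.1 mM and 1% DMSO in 384-well format at low and high arabinose induction. Growth is read as OD600 after 10 h in triplicate.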
# E. coli TESEC Mtb DapB = conditions: compound 0.1 mM
# Experimental: as §2
# [3] = tested on: E. coli TESEC Alr+ wild-type control; conditions: compound 0.1 mM; raw OD600 reference: median of DMSO wells 0.49, cell-free background 0.052
# Experimental: (§3)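 TESEC Mtb Alr E. coli (ΔaraC ΔtolC ΔentC Δalr ΔdadX, arabinose-inducible Mtb Alr) or the Alr+ wild-type control strain, grown in defined M9-fructose medium without D-alanine in 96-well plates with Prestwick library compounds at 0.1 mM and 1% DMSO. Low Alr induction is 0.1 µM arabinose and high induction is 10 mM arabinose.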
# E. coli TESEC Mtb Alr [4] = conditions: compound 0.1 mM; remark: listed apart in the source
# Experimental: as §3
# [5] = arabinose 1000 nM, raw OD600 reference: median of DMSO wells 0.294, cell-free background 0.041
# [6] = arabinose 10000 nM, raw OD600 reference: median of DMSO wells 0.264, cell-free background 0.041
# [7] = arabinose 100000 nM, raw OD600 reference: median of DMSO wells 0.201, cell-free background 0.041
# [8] = arabinose 1000000 nM, raw OD600 reference: median of DMSO wells 0.193, cell-free background 0.041
# [9] = arabinose 10000000 nM, raw OD600 reference: median of DMSO wells 0.146, cell-free background 0.041
# [10] = arabinose induction (level): High, raw OD600 reference: median of DMSO wells 0.331, cell-free background 0.041
# [11] = arabinose induction (level): Low, raw OD600 reference: median of DMSO wells 0.417, cell-free background 0.041
# [12] = arabinose induction (level): High, raw OD600 reference: median of DMSO wells […], cell-free background 0.041
# [13] = arabinose induction (level): Low, raw OD600 reference: median of DMSO wells 0.227, cell-free background 0.041
# [14] = arabinose 100 nM, raw OD600 reference: median of DMSO wells 0.413, cell-free background 0.052
# [15] = arabinose 10000000 nM, raw OD600 reference: median of DMSO wells […], cell-free background 0.052
SMILES,growth [1],growth (E. coli TESEC Mtb Alr [2]; [5]),growth (E. coli TESEC Mtb Alr [2]; [6]),growth (E. coli TESEC Mtb Alr [2]; [7]),growth (E. coli TESEC Mtb Alr [2]; [8]),growth (E. coli TESEC Mtb Alr [2]; [9]),growth (E. coli TESEC Mtb Asd; [10]),growth (E. coli TESEC Mtb Asd; [11]),growth (E. coli TESEC Mtb DapB; [12]),growth (E. coli TESEC Mtb DapB; [13]),growth [3],growth (E. coli TESEC Mtb Alr [4]; [14]),growth (E. coli TESEC Mtb Alr [4]; [15])
CCOC1O[C@H]([C@@H](COCc2ccccc2)OCc2ccccc2)[C@H](OCc2ccccc2)[C@H]1O (some centres not stated) [Tribenoside],0.23 ± 0.005,0.29 ± 0.008,0.255 ± 0.015,0.148 ± 0.0075,0.0915 ± 0.0035,0.154 ± 0.0022,0.214 ± 0.023,0.199 ± 0.015,0.155 ± 0.0039,0.155 ± 0.016,0.374 ± 0.015,0.378 ± 0.0058,0.0944 ± 0.017
CN(C(=O)CN(CCO)CC(=O)N(C)C(C)(C)Cc1ccccc1)C(C)(C)Cc1ccccc1 [Oxethazaine],0.0424 ± 0.0038,0.0404 ± 0.001,0.03963 ± 0.00015,0.0411 ± 0.00087,0.03937 ± 0.00015,0.0411 ± 0.0013,0.179 ± 0.014,0.25 ± 0.037,0.187 ± 0.031,0.202 ± 0.05,0.0484 ± 0.00076,0.165 ± 0.2,0.0514 ± 0.00058
O=C(NCC1CCCCN1)c1cc(OCC(F)(F)F)ccc1OCC(F)(F)F (configuration not stated) [Flecainide acetate],0.2202 ± 0.00045,0.2999 ± 0.00055,0.276 ± 0.0049,0.188 ± 0.0093,0.168 ± 0.0038,0.143 ± 0.0024,0.263 ± 0.026,0.42 ± 0.091,0.178 ± 0.016,0.213 ± 0.019,0.495 ± 0.081,0.412 ± 0.011,0.356 ± 0.018
CC1(C)S[C@@H]2[C@H](NC(=O)Cc3ccccc3)C(=O)N2[C@H]1C(=O)O [Benzylpenicillin sodium],0.237 ± 0.005,0.2824 ± 0.00081,0.282 ± 0.0074,0.172 ± 0.011,0.227 ± 0.017,0.132 ± 0.0078,0.331 ± 0.1,0.385 ± 0.06,0.204 ± 0.013,0.229 ± 0.017,0.533 ± 0.11,0.434 ± 0.0042,0.363 ± 0.0066
Cc1nnc(NS(=O)(=O)c2ccc(N)cc2)s1 [Sulfamethizole],0.254 ± 0.0053,0.288 ± 0.011,0.236 ± 0.004,0.211 ± 0.032,0.155 ± 0.0088,0.139 ± 0.0043,0.326 ± 0.045,0.433 ± 0.018,0.189 ± 0.0042,0.183 ± 0.0058,0.462 ± 0.018,0.411 ± 0.011,0.33 ± 0.011
CN(C)CCOC(c1ccccc1)c1ccccc1 [Diphenhydramine hydrochloride],0.2284 ± 0.002,0.296 ± 0.008,0.238 ± 0.0071,0.187 ± 0.013,0.151 ± 0.0087,0.148 ± 0.0063,0.194 ± 0.016,0.435 ± 0.016,0.195 ± 0.021,0.24 ± 0.051,0.495 ± 0.051,0.408 ± 0.0097,0.307 ± 0.029
O=C(O)c1ccccc1Nc1cccc(C(F)(F)F)c1 [Flufenamic acid],0.0528 ± 0.00081,0.05003 ± 0.00047,0.04063 ± 0.00038,0.0593 ± 0.0024,0.04467 ± 0.00032,0.05807 ± 0.00038,0.0691 ± 0.017,0.0784 ± 0.0046,0.117 ± 0.0058,0.181 ± 0.046,0.114 ± 0.0046,0.0904 ± 0.038,0.0543 ± 0.00078
COCCCC/C(=N\OCCN)c1ccc(C(F)(F)F)cc1 [Fluvoxamine maleate],0.225 ± 0.0049,0.274 ± 0.0066,0.26 ± 0.013,0.214 ± 0.016,0.133 ± 0.0052,0.136 ± 0.0081,0.295 ± 0.079,0.231 ± 0.044,0.183 ± 0.014,0.229 ± 0.05,0.518 ± 0.051,0.416 ± 0.0072,0.319 ± 0.0054
C=CCc1ccccc1OCC(O)CNC(C)C (configuration not stated) [Alprenolol hydrochloride],0.217 ± 0.0068,0.267 ± 0.013,0.259 ± 0.013,0.199 ± 0.023,0.156 ± 0.0022,0.145 ± 0.0043,0.322 ± 0.074,0.419 ± 0.027,0.183 ± 0.011,0.284 ± 0.059,0.446 ± 0.015,0.405 ± 0.013,0.363 ± 0.013
CC[C@H](C)C(=O)O[C@H]1C[C@@H](C)C=C2C=C[C@H](C)[C@H](CC[C@@H]3C[C@@H](O)CC(=O)O3)[C@H]21 [Lovastatin],0.256 ± 0.0052,0.307 ± 0.01,0.0518 ± 0.002,0.21 ± 0.017,0.0567 ± 0.013,0.139 ± 0.0042,0.276 ± 0.026,0.35 ± 0.065,0.163 ± 0.018,0.192 ± 0.023,0.473 ± 0.043,0.43 ± 0.018,0.148 ± 0.042
Cc1cn[nH]c1 [Fomepizole],0.242 ± 0.0098,0.2912 ± 0.0021,0.249 ± 0.0059,0.231 ± 0.024,0.178 ± 0.003,0.137 ± 0.0022,0.233 ± 0.036,0.364 ± 0.065,0.193 ± 0.014,0.215 ± 0.0091,0.554 ± 0.016,0.423 ± 0.011,0.367 ± 0.017
COc1ccccc1OCC(O)CO (configuration not stated) [Guaifenesin],0.238 ± 0.0069,0.306 ± 0.021,0.274 ± 0.0056,0.191 ± 0.0043,0.19 ± 0.0056,0.141 ± 0.0035,0.427 ± 0.031,0.377 ± 0.14,0.192 ± 0.013,0.228 ± 0.023,0.535 ± 0.093,0.408 ± 0.011,0.345 ± 0.015
Oc1ncnc2[nH]ncc12 [Allopurinol],0.234 ± 0.0068,0.283 ± 0.013,0.241 ± 0.0057,0.189 ± 0.019,0.172 ± 0.0073,0.141 ± 0.0016,0.449 ± 0.032,0.435 ± 0.038,0.216 ± 0.019,0.234 ± 0.016,0.53 ± 0.078,0.41 ± 0.013,0.34 ± 0.015
CN1CCCC(n2nc(Cc3ccc(Cl)cc3)c3ccccc3c2=O)CC1 (configuration not stated) [Azelastine HCl],0.16 ± 0.0036,0.19 ± 0.011,0.172 ± 0.0055,0.193 ± 0.0073,0.105 ± 0.0015,0.1635 ± 0.00076,0.157 ± 0.025,0.241 ± 0.056,0.169 ± 0.0087,0.191 ± 0.011,0.472 ± 0.021,0.409 ± 0.0069,0.312 ± 0.019
